# TIM10 inh – growth inhibitors of isogenic TIM10 control yeast, primary screen, counter-screen for tim10-1 yeast inhibitor project, luminescence, uHTS | S. cerevisiae TIM10 strain growth, BacTiter-Glo luminescence, 24 h | inhibition, % at 10 µM | 1.4% of 330,000 active;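 active = inhibition of 40% or more at the single tested concentration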;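 also: wild-type TIM10 isogenic control strain grown at permissive 25 °C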
# NLRP3 yeast inh – NALP3 inflammasome inhibitors in reconstituted yeast, primary screen, luminescence, uHTS; AID 2825, 2010; 0.39% of 330,000 active; inhibition, % at 10 µM; Yeast reconstituted NLRP3/ASC/caspase-1, beta-gal luminescence, 24 h;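 active = inhibition of 50% or more; inactive = inhibition below 50%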
# PfHsp90 set2 – growth inhibition of PfHsp90-expressing yeast, primary screen, antimalarial PfHsp90 inhibitor project, S. cerevisiae, BacTiter-Glo luminescence, single point, set 2; inhibition, % at 9.4 µM; 0.32% of 310,000 active; AID 504621, 2011; BacTiter-Glo ATP, 48 h; yeast lacking PDR1 and PDR3 efflux regulators;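 active = every replicate shows inhibition above about 80%, whatever the replicate mean, limit read from the data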
# NALP1 yeast inh – NALP1 inflammasome inhibitors in reconstituted yeast, colorimetric, S. cerevisiae, triplicate retest; inhibition, % at 10 µM; 0.61% of 280,000 active; S. cerevisiae NALP1/ASC/caspase-1 growth, X-gal OD620, 72 h; AID 2071, 2009; in the data active = inhibition mostly above about 24%, no sharp cut-off; inactive = mostly below about 32%
# tim10-1 inh – growth inhibitors of tim10-1 mutant yeast, primary screen, luminescence, uHTS. S. cerevisiae tim10-1 ts strain growth, BacTiter-Glo, 24 h. inhibition, % at 20 µM. 2.2% of 330,000 active;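 active = inhibition of at least 40%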;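 also: mutant grown at 25 °C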
# tim23-1 inh – growth inhibitors of tim23-1 mutant yeast, primary screen, luminescence, uHTS. inhibition, % at 20 µM. 1.3% of 330,000 active. S. cerevisiae tim23-1 growth, BacTiter-Glo luminescence, 24 h;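 active = growth inhibition of the mutant yeast at or above 50%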;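 also: temperature-sensitive mutant grown at 25 °C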
# tim23-1 conf – tim23-1 mutant yeast growth inhibitors, confirmation, luminescence, single concentration; shares compounds with tim23-1 inh; S. cerevisiae tim23-1 growth, BacTiter-Glo luminescence, 24 h; inhibition, % at 20 µM; 83% of 4,400 active;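 active = inhibition above about 39% in either of two replicate wells at 20 µM, limit read from the data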;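 also: temperature-sensitive tim23-1 mutant grown at 25 °C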
# Numbers stand for hits; - = inactive; . = no result given. The list is not random: actives were taken first. Their share in the collection is about 4.2%.
SMILES,TIM10 inh,NLRP3 yeast inh,PfHsp90 set2,NALP1 yeast inh,tim10-1 inh,tim23-1 inh,tim23-1 conf
CS/C(N)=N/N=C/c1c(O)ccc2ccccc12,-,-,-,-,-,58,70
Cn1c(-c2ccc(F)cc2)cnc1NCc1cc2c(cc1[N+](=O)[O-])OCO2,-,-,-,-,-,-,.
Oc1ccc2ccccc2c1/C=N/c1nccs1,-,-,.,-,-,57,60
CCOC(=O)N1CCN(C(=O)CN(C2CCCCC2)S(=O)(=O)c2ccc(Cl)cc2)CC1,-,-,-,-,-,-,.
Oc1c(Br)cc(Br)cc1CNc1cccc2cccnc12,-,-,-,-,-,57,62
COc1nc(Cl)cn(-c2ccc(C)cc2)c1=O,-,-,-,-,-,-,.
CCCCN(Cc1ccccc1)S(=O)(=O)c1cc(Br)cc2c1N(C(C)=O)C(C)C2 (stereo not given),-,-,-,-,-,56,53
CCOC(=O)c1sc(=NC(=O)c2ccco2)n(C)c1C,-,-,-,-,-,54,44
CC1=NN(c2ccc(C)c(C)c2)C(=O)/C1=C\C=C\c1ccc([N+](=O)[O-])o1,-,-,-,-,-,50,-
COc1cccc(N2CCN(C(=S)NCc3ccco3)CC2)c1,-,-,-,-,-,-,.
Cc1ccc(C2CC(c3cccs3)=NN2C(=O)CCl)cc1 (stereo not given),-,-,-,-,-,64,-
Cc1cc(C)nc(SC2CC(=O)N(c3ccc(Br)cc3)C2=O)n1 (stereo not given),-,-,-,-,-,-,.
Cc1cc(N=NC(=O)c2ccccc2)ccc1O,-,-,-,-,-,-,.
O=[N+]([O-])c1ccc(N2CCN(c3ccccc3)CC2)nc1,-,-,-,-,-,-,.
O=S(=O)(NCc1csc(-c2ccccc2)n1)c1ccc(Cl)s1,-,-,-,-,-,53,45
OC[C@@H]1[C@@H](c2ccc(Cl)cc2)C(c2ccc(F)cc2)=NN1c1ccccc1,-,.,-,.,-,56,-
Cn1c(N=Nc2ccccc2)nc2ccccc21,-,-,-,-,-,-,.
COc1ccccc1OCC(=O)N/N=C/c1c(O)ccc2ccccc12,-,-,-,-,-,59,55
CCN(CC(=O)Nc1ccc(NC(C)=O)cc1)C(=O)Cc1cccc2ccccc12,-,-,-,-,-,-,.
O=C(CCNC(=O)C1CCN(S(=O)(=O)c2ccc(F)cc2)CC1)NCc1cccnc1,-,-,-,-,-,-,.
C/C(=C\C(=O)c1ccc(C)cc1)Nc1cccc(O)c1,-,-,-,-,-,51,-
COc1ccc(-c2nc(N)nc(C)c2Oc2ccccc2Br)c(O)c1,-,-,-,-,-,50,47
COc1cccc(NC(=O)c2cc3cccc(OC)c3o/c2=N\O)c1,-,-,.,-,-,58,47
CN(C)Cc1nc2c(c(=O)[nH]1)C(C)(C)Cc1ccccc1-2,-,-,-,-,-,-,.
CCN(CC)c1nc(N)nc(N(c2ccccc2)c2ccccc2)n1,-,-,-,-,-,57,50
SMILES,TIM10 inh,NLRP3 yeast inh,PfHsp90 set2,NALP1 yeast inh,tim10-1 inh,tim23-1 inh,tim23-1 conf
CCOc1ccc(/C=C/C(=O)c2c(O)c3ccccc3oc2=O)cc1,-,-,-,-,-,76,-
COC(=O)N/N=C/c1ccc(-c2ccc(Cl)cc2Cl)o1,-,-,-,-,-,56,50
Cn1nnnc1Sc1ncnc2scc(-c3cc4ccccc4o3)c12,-,-,-,.,-,71,39
COc1cc(OC)cc(-c2sc3ccc(OC)cc3c2-c2ccc(OCCN3CCCCC3)cc2)c1,-,.,-,.,-,52,-
CCOC(=O)c1c(C)oc2ccc(O)c(CN(C)C)c12,-,-,-,-,-,-,.
CC(Sc1nc2ccccc2s1)C(=O)c1c(N)n(C)c(=O)n(C)c1=O (stereo not given),-,-,-,-,-,-,.
O=C(O)c1ccc(/C=C2\SC(=S)N(NC(=O)c3ccccc3[N+](=O)[O-])C2=O)cc1,-,-,-,-,-,-,.
CC1CC(C)(C)CC2(C1)NC(=O)N(CC(=O)OCC(=O)Nc1cc(S(=O)(=O)N3CCCCC3)ccc1Cl)C2=O (stereo not given),.,.,-,.,.,.,.
CN(C)c1nc(N)c([N+](=O)[O-])c(N2CCCCCC2)n1,-,-,-,-,-,54,39
COc1ccc2ccccc2c1/C=N\NC(=O)c1ccc(C)s1,-,-,-,-,-,51,-
CCCN1CCN(C(=O)CCc2nnc3ccc(N4CCN(c5cccc(OC)c5)CC4)nn23)CC1,-,-,-,-,-,-,.
CCc1nnc(NC(=O)CSc2nc3c(cc2C#N)CCC3)s1,-,-,-,-,-,94,-
O=C1OCCC1Sc1nc2ccccc2c(=O)n1Cc1ccc(F)cc1 (stereo not given),-,-,-,-,-,50,-
COc1cc(/C=N/NC(=O)c2ccc(N)cc2)ccc1OC(=O)c1cccc(C)c1,-,-,-,-,-,65,73
Cc1noc(C)c1NC(=O)Nc1ccc2c(c1)CC(=O)N([C@@H](C)CO)C[C@@H](C)[C@@H](CN(C)C(=O)Nc1cccc3ccccc13)O2,-,-,-,.,-,-,.
COc1ccc([N+](=O)[O-])c(OC)c1C(=O)NC(=O)Nc1c(F)cc(F)cc1F,-,-,-,-,-,-,.
CCCNC(=O)CSc1nc(COc2ccccc2)nc2ccccc12,-,-,-,-,-,-,.
COc1ccc(NC(=O)CN(C)C(=O)c2cc(C)on2)cc1,-,-,-,.,-,-,.
O=C1CN(C(=O)COC(=O)CNS(=O)(=O)c2ccccc2)c2ccccc2N1,-,-,.,-,-,-,.
O=C(Nc1nc2c(Cl)ccc(Cl)c2s1)C1CC1,-,-,-,-,-,-,.
COc1ccc(C(C[N+](=O)[O-])c2c(C)[nH]n(-c3ccccc3)c2=O)cc1 (stereo not given),-,-,117,45,-,76,67
O=C(c1ccccc1)N1N=C(c2cccs2)CC1c1ccccc1O (stereo not given),-,-,-,-,-,57,43

# Assay outcomes (PubChem)
